Only some compounds are listed: those with a hit (about 9.4% of all), similar ones and a draw of the others.
FLuc modulator: firefly luciferase modulation, counter-screen for miR-21 project. purified FLuc, Km substrates, luminescence inhibition. Potency, µM (titrated, usually from 57.5 µM), usual class: inhibitors. hit rate 6.9% among 360,000. AID 588342; further: nearly all actives have a fitted effect of over 55% in size
Target sequence (P08659 whole entry, looked up): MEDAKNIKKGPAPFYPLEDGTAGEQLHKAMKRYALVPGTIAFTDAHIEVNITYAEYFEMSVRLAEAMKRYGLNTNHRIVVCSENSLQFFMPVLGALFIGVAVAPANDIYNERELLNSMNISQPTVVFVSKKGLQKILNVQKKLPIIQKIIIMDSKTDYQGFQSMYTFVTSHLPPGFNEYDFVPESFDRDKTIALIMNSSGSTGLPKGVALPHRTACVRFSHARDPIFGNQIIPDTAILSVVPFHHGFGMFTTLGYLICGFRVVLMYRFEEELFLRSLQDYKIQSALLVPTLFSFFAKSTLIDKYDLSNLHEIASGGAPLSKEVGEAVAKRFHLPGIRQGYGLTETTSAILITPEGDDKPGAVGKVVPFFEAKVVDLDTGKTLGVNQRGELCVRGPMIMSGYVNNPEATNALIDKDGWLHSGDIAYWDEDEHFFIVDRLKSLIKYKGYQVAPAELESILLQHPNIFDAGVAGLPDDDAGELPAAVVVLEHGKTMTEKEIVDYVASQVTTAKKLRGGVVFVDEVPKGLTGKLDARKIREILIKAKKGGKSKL
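Purified P. pyralis luciferase (10nM final) with 10uM D-luciferin and 10uM ATP (Km levels) in 50mM Tris acetate pH 7.5, 10mM Mg acetate, 0.01% Tween-20, 0.05% BSA; qHTS 6-point titration, ~60 µM downward; luminescence read.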
ELG1 repair inh: inhibitors of ELG1-dependent DNA repair in HEK293T cells; Potency, µM (highest dose often 46.1 µM), usual class: inhibitors; hit rate 2.3% among 330,000; HEK293T ELG1-luciferase reporter, luminescence, 16 h; DNA damage induced by 5-fluorouridine; further: nearly all actives have a fitted effect of over 55% in size
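Luminescence from the luciferase reporter, measured 30 min after ONE-Glo reagent at room temperature, was the read-out. Beforehand, 2,000 cells per well were exposed for 16 hr at 37 °C to 5-fluorouridine together with compound or vehicle.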
NPC1 promoter act: activates the NPC1 promoter; Potency, µM (highest dose often 9.22 µM), actives largely listed as activators; AID 485313; Huh7 NPC1 promoter luciferase reporter, 24 h; hit rate 2.4% among 320,000; further: nearly all actives have a fitted effect of over 60% in size
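Luminescence read-out of NPC1 promoter-driven luciferase in stably transfected Huh7 cells; compounds delivered in DMSO and left 24 h at 37C, 5% CO2, qHTS titration format.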
ELG1 genotox: genotoxicity induction in ELG1-luciferase HEK293T cells | hit rate 1.3% among 330,000 | AID 504466 | HEK293T ELG1-luciferase reporter, luminescence, 16 h | Potency, µM (doses to about 46 µM), most hits filed as activators; further: nearly all actives have a fitted effect of over 60% in size
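Screening used a luciferase reporter fused to human ELG1 in HEK293T cells. Luminescence was read on a CCD plate imager after 16 hr exposure and 30 min ONE-Glo incubation.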
Rab9 promoter act: activators of Rab9 promoter; AID 485297; Potency, µM (titrated, usually from 9.22 µM), hits mostly activators; hit rate 2.8% among 320,000; Huh7 Rab9 promoter-luciferase reporter, luminescence, 24 h; further: nearly all actives have a fitted effect of over 60% in size
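Quantitative HTS format; Huh7 Rab9-luciferase reporter cells (1500/well) receive compound 2 h post-plating, incubate 24 h at 37 °C, then get luciferase reagent for 10 min before luminescence reading.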
SMN2 splice up: SMN2 splice variant enhancement; hit rate 2.8% among 210,000; Potency, µM (highest dose often 46.1 µM), actives largely listed as activators; HEK293 SMN2-luciferase splicing reporter, luminescence, 30-36 h; AID 1458; further: nearly all actives have a fitted effect of over 55% in size
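HEK293 cells carry an SMN2 […]–luciferase reporter in which exon 7 inclusion puts luciferase in frame. Cells were plated 10-12 h before compound addition, then incubated 30-36 h at 37C. ONE-Glo luminescence was read; sodium butyrate at 4.5 mM final served as control.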
Hits are given with their value; . = inactive; ? = inconclusive; / = no result shown. The call rests on the fitted dose curve; in most records, active means well fitted curve in the direction sought with a large enough effect; inconclusive means small, poorly fitted or top-dose-only effect, or another doubt; inactive means no such curve, though single readings can be large; an effect the other way counts as inactive or inconclusive.

SMILES	FLuc modulator	ELG1 repair inh	NPC1 promoter act	ELG1 genotox	Rab9 promoter act	SMN2 splice up
Cc1ccc(CNC(=O)Nc2cccc(C)c2)cc1	9.5µM	?	?	?	2.8µM	?
O=C(Cc1ccc(S(=O)(=O)N2CCOCC2)s1)Nc1cc(C(F)(F)F)cc(C(F)(F)F)c1	.	21µM	.	.	.	/
COc1ccc(CNC(=O)C(=O)NCC(c2cccs2)S(=O)(=O)c2ccc(C)cc2)cc1 (centres undefined)	.	/	/	/	/	/
CC(=O)N1c2ccc(S(=O)(=O)NCC3CCC(C(=O)NCCC(C)C)CC3)cc2CC1C (centres undefined)	.	/	/	/	/	/
Cc1ccc2c(COC(=O)c3ccccc3OC(F)F)cc(=O)oc2c1	4.78µM	?	.	?	.	/
Cc1nc2ccccc2c(=O)n1/N=C/c1ccc(O)cc1O	.	.	.	.	.	.
NC(=O)Cc1nc(-c2ccc([N+](=O)[O-])cc2)cs1	.	18µM	.	.	.	.
CCN1/C(=C/C=C/c2sc3ccccc3[n+]2CC)Sc2ccccc21	21µM	?	.	?	.	/
O=C(COC(=O)Cn1cnc2ccccc21)Nc1cc2c(cc1Cl)C(=O)c1ccccc1C2=O	?	?	3.2µM	?	2.8µM	18µM
COc1ccc(NC(=O)C#Cc2ccccc2)cc1	8.49µM	?	1.41µM	?	?	/
CCCCc1nc2cc(C(=O)N3CCC(O)CC3)ccc2o1	11µM	?	1.6µM	?	2µM	/
NC(=O)/C=C\c1cn(-c2ccccc2)nc1-c1ccc2c(c1)OCCO2	.	16.4µM	.	.	.	.
COc1ccc2cc3cc(C(=O)N4CCN(c5ccccc5F)CC4)oc3nc2c1	.	/	/	/	/	.
Cc1cc2cc(C(c3nnnn3C3CCCC3)N(Cc3cccnc3)Cc3ccco3)c(=O)[nH]c2cc1C (centres undefined)	.	18µM	.	.	.	.
Cc1cnc(C(=O)OCC(=O)c2cc(C)n(C)c2C)cn1	.	.	.	.	.	.
Cc1cccc(Nc2nn3c(=O)c4ccccc4nc3s2)c1	?	?	4µM	.	?	7.9µM
CN(C)S(=O)(=O)Oc1cccc(C(=O)Nc2ccccc2Cl)c1	21µM	?	.	?	5.6µM	.
CCCn1c(/C=N/Nc2nc3ccccc3[nH]2)nc2ccccc21	13µM	?	.	?	.	.
CC(C)c1ccccc1NC(=O)c1cccc(NC(=O)c2ccccc2)c1	?	?	.	.	.	.
COc1ccccc1NC(=O)C1=C(C)Nc2c(C(=O)Nc3cccc(C)c3)cnn2C1c1ccccc1Cl (centres undefined)	.	/	/	/	/	/
O=C(CSc1ccc(-c2ccccn2)nn1)Nc1ccc(F)c(F)c1	13µM	?	.	?	.	/
COc1cc(NC(=O)C2CCN(S(=O)(=O)c3c(C)noc3/C=C/c3ccccc3F)CC2)cc(OC)c1OC	.	/	/	/	/	/
Cc1ccc(-c2cc(-c3cccs3)[nH]n2)c(O)c1	6.75µM	?	.	4.11µM	.	.
CC1CCN(C(=O)c2ccc3c(c2)OCCO3)CC1	?	?	.	?	.	?
N=C1Sc2ccccc2C2=NCCCN12	/	/	/	/	/	.
SMILES	FLuc modulator	ELG1 repair inh	NPC1 promoter act	ELG1 genotox	Rab9 promoter act	SMN2 splice up
COc1ccc(C2=C(C(C)=O)Sc3nnc(-c4ccc(C)cc4)n3N2C(C)=O)cc1OC	.	/	/	/	/	/
Cc1c(-c2nc(-c3ccccc3)no2)nnn1-c1cccc(C(F)(F)F)c1	.	/	/	/	/	/
OC1CCCN(c2c3c(nc4cc(-c5cccc(F)c5)nn24)CCCC3)C1 (centres undefined)	?	?	?	?	?	11µM
Cc1ccc(CN2CC(C(=O)Nc3cc(C)ccn3)CC2=O)cc1 (centres undefined)	12µM	?	.	16µM	.	/
Cn1cccc1C(=O)N1CCC2(CCN(Cc3ccncc3)CC2)CC1	/	/	/	/	/	.
COc1ccc(N2CCN(C(CNS(=O)(=O)c3c(C)cc(C)cc3C)c3ccco3)CC2)cc1 (centres undefined)	.	/	/	/	/	/
COc1ccc(CCNC(=O)C(C)n2nc(C)c3sc4ccccc4c3c2=O)c(OC)c1 (centres undefined)	9.53µM	/	/	/	/	/
CCOC(=O)C1=C(CSc2nc(CC)c(C)cc2C#N)OC(N)=C(C#N)C1c1ccccc1 (centres undefined)	.	.	.	.	.	.
CC(C)(C)c1ccc(NC(=O)c2c(F)cccc2Cl)cc1	17µM	?	.	.	?	/
Cc1ccc(C(=O)Nc2cccc(-c3nc4ncccc4o3)c2)cc1	13.5µM	.	.	.	.	/
O=C(CSc1cccc2cccc(Cl)c12)NC1=NCCS1	?	.	.	.	.	.
Cc1nc2cc(F)ccc2n1C1CCN(C(=O)c2ccc(F)cc2F)CC1	.	9.2µM	.	.	.	.
COc1ccc2c(c1)CC/C(=C/c1ccccn1)C2=O	5.4µM	?	?	.	?	/
Cc1ccc(/C=C/C(=O)Nn2cnnc2)cc1	5.4µM	.	.	.	.	.
C[C@H](N)CCCC(C)(C)O	/	/	/	/	/	.
